For twelve compounds, Potency results are on record in PubChem BioAssay (NCATS).

Each structure is given as a SMILES string. Several values for one entry are separate records, joined by “and”; a condition that tells them apart may be missing. Identical values can stand only once. Inconclusive results are not listed. Activity calls are given as the source filed them. Calls follow the shape of the dose curve; as a rule, active = well fitted inhibition curve with a large enough effect; inconclusive = small, poorly fitted or top-dose-only effect; inactive = flat fitted curve, though single readings scatter.

What all share (experiment): qHTS profiling for inhibitors of Plasmodium falciparum proliferation (AID 504749); also: nearly all actives have a fitted effect of over 60% in size
What all share (conditions): P. falciparum in erythrocytes, SYBR Green DNA, 72 h; series mostly up to 28.7 µM
(Quantitative high-throughput screening tests each substance at several concentrations.)

The subject of one test is ATS95. The procedure, abridged: (§1)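 In a 72 h erythrocytic culture (37 C, humidified, 5% CO2) at 2.5% hematocrit and 0.3% starting parasitemia, compounds were tested; SYBR Green I in detergent lysis buffer stained parasite DNA overnight.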
The next test concerns C2A. The procedure, abridged: as §1
Another test deals with CP185. The method in brief:
as §1

Another test concerns CP191. The procedure, abridged: as §1
The test system of a further test is CP192. The method in brief: as §1
Another test deals with CP194. The procedure, abridged:
as §1

The next test concerns CP201. The method in brief:
as §1

For the next test, the system named is CP203. The procedure, abridged: as §1
A further test has as its system CP211. The method in brief: as §1
In the next test the test system is CP215. The procedure, abridged: as §1
Another test deals with CP217. The procedure, abridged:
as §1

The test system of a further test is CP237. The method in brief:
as §1

Another test deals with CP238. The procedure, abridged:
as §1

The next test concerns CP247. The procedure, abridged: as §1
Another test deals with CP250. The procedure, abridged: as §1
In another test the test system is CP252. The method in brief: as §1
The next test concerns CP256. The method in brief: as §1
The test system of the next test is CP260. The procedure, abridged:
as §1

The test system of another test is CP262. The procedure, abridged:
as §1

In a further test the test system is CP265. The procedure, abridged: as §1
Potency is read from the fitted curve at half-maximal effect.

Consider `CCC1(c2ccccc2)CCC(=O)NC1=O` (stereo not given), for which the Potency result in the test on ATS95, in the test with C2A, with CP185, with CP191, in the test on CP192 and in the test on CP194 was “inactive” throughout. Also, the Potency result in the test with CP201, in the test with CP203, in the test with CP211, in the test on CP215, in the test on CP217 and in the test with CP237 was “inactive” in each case. For the same compound, the Potency entry in the test with CP238, with CP247, in the test with CP250, with CP252, in the test with CP256 and in the test on CP260 was “inactive” throughout. The Potency result in the test with CP262 and in the test on CP265 was “inactive” in each case.
For `CCN(CC)C(C)C(=O)c1ccccc1` (stereo not given), the Potency result in the test on ATS95, with C2A, in the test with CP185, in the test with CP191, with CP192 and in the test on CP194 was “inactive” in each case. The Potency result in the test on CP201, with CP203, in the test on CP211, in the test on CP215, in the test on CP217 and in the test with CP237 was “inactive” throughout. Also, the Potency result with CP238, in the test with CP247, with CP250, with CP252, with CP256 and in the test on CP260 was “inactive” throughout. In addition, the Potency result in the test with CP262 and in the test with CP265 was “inactive” throughout.
Regarding `C[C@]12CC[C@H]3[C@@H](CC=C4C[C@@H](O)CC[C@@]43C)[C@@H]1CC[C@@H]2O`, the Potency result in the test on ATS95, with C2A, with CP185, with CP191, in the test on CP192 and with CP194 was “inactive” each time. In addition, the Potency result with CP201, with CP203, with CP211, in the test on CP215, with CP217 and with CP237 was “inactive” each time. Also, the Potency entry in the test with CP238, with CP247, in the test with CP250, in the test with CP252, with CP256 and in the test on CP260 was “inactive” each time. In addition, the Potency entry in the test on CP262 and in the test with CP265 was “inactive” throughout.
Consider `CN(C)C(=S)SSC(=S)N(C)C`, for which the Potency in the test on ATS95 was 3.16 µM (active); with C2A it was 3.16 µM (active); with CP185, 2 µM (active); with CP191, 3.16 µM (active); in the test on CP192, 3.79 µM (active); in the test with CP194 it was 3.38 µM (active). Also, the Potency in the test on CP201 was 4.26 µM (active); in the test with CP203, 4.78 µM (active); with CP211 it was 2.69 µM (active); with CP215, 5.36 µM (active); in the test on CP217, 3.98 µM (active); with CP237, 1.58 µM (active). Further, the Potency in the test on CP238 was 3.55 µM (active); in the test with CP247, 2.82 µM (active); with CP250, 3.16 µM (active); with CP252, 3.98 µM (active); with CP256 it was 3.55 µM (active); in the test on CP260, 891 nM (active). For the same compound, the Potency with CP262 was 2.13 µM (active); with CP265 it was 3.98 µM (active).
As for `CCOC(=O)NC(O)C(Cl)(Cl)Cl` (stereo not given), the Potency entry in the test on ATS95, in the test on C2A, in the test with CP185, in the test on CP191, with CP192 and in the test with CP194 was “inactive” in each case. Also, the Potency result in the test with CP201, in the test on CP203, in the test on CP211, with CP215, in the test with CP217 and in the test with CP237 was “inactive” each time. Further, the Potency entry in the test on CP238, with CP247, with CP250, in the test with CP252, in the test with CP256 and in the test with CP260 was “inactive” each time. Also, the Potency entry in the test on CP262 and with CP265 was “inactive” throughout.
On to `COc1ccc(C(=O)N2CCCC2=O)cc1`, for which the Potency entry in the test with ATS95, in the test with C2A, in the test with CP185, in the test with CP191, in the test on CP192 and in the test on CP194 was “inactive” in each case. Also, the Potency result in the test with CP201, in the test with CP203, in the test with CP211, in the test on CP215, with CP217 and with CP237 was “inactive” in each case. Also, the Potency result with CP238, in the test with CP247, in the test on CP250, in the test on CP252, in the test on CP256 and in the test with CP260 was “inactive” each time. The Potency result in the test with CP262 and in the test with CP265 was “inactive” throughout.
For `C[C@H]1C(=O)O[C@@H]2CCN3CC=C(COC(=O)[C@](C)(O)[C@]1(C)O)[C@H]23`, the Potency result in the test on ATS95, with C2A, in the test with CP185, in the test with CP191, in the test on CP192 and in the test on CP194 was “inactive” each time. For the same compound, the Potency result with CP201, in the test with CP203, in the test with CP211, in the test with CP215, with CP217 and in the test on CP237 was “inactive” each time. For the same compound, the Potency entry in the test with CP238, with CP247, with CP250, with CP252, with CP256 and in the test with CP260 was “inactive” throughout. In addition, the Potency result with CP262 and with CP265 was “inactive” throughout.
Take `CC[n+]1c(-c2ccccc2)c2cc(N)ccc2c2ccc(N)cc21`: the Potency in the test on ATS95 is 126 nM (active) and 355 nM (active); with C2A, 251 nM (active) and 355 nM (active); in the test with CP185 it was 158 nM (active) and 316 nM (active); in the test with CP191 it was 282 nM (active) and 447 nM (active); with CP192 it was 190 nM (active) and 426 nM (active); in the test on CP194 it was 269 nM (active) and 1.2 µM (active). For the same compound, the Potency with CP201 is 379 nM (active) and 1.35 µM (active); in the test on CP203, 213 nM (active) and 675 nM (active); in the test on CP211, 213 nM (active) and 601 nM (active); in the test with CP215 it was 239 nM (active) and 953 nM (active); in the test on CP217 it was 355 nM (active) and 631 nM (active); in the test on CP237, 158 nM (active) and 398 nM (active). Further, the Potency in the test with CP238 is 112 nM (active) and 355 nM (active); in the test on CP247, 282 nM (active) and 631 nM (active); in the test with CP250, 178 nM (active) and 355 nM (active); in the test with CP252, 100 nM (active) and 282 nM (active); in the test on CP256, 31.6 nM (active) and 63.1 nM (active); in the test on CP260, 199 nM (active) and 398 nM (active). The Potency is 95.3 nM (active) and 107 nM (active) in the test on CP262; 251 nM (active) and 794 nM (active) in the test with CP265.
In the case of `CNC(=O)NC(O)C(Cl)(Cl)Cl` (stereo not given), the Potency result with ATS95, in the test on C2A, in the test with CP185, with CP191, with CP192 and in the test with CP194 was “inactive” in each case. Also, the Potency entry in the test on CP201, in the test with CP203, with CP211, in the test on CP215, in the test on CP217 and in the test on CP237 was “inactive” throughout. For the same compound, the Potency result with CP238, in the test with CP247, in the test on CP250, in the test on CP252, in the test with CP256 and with CP260 was “inactive” throughout. In addition, the Potency result in the test with CP262 and in the test with CP265 was “inactive” throughout.
Turning to `C[N+]1(CCC(C(N)=O)(c2ccccc2)c2ccccc2)CCCCC1`, the Potency entry in the test on ATS95, in the test with C2A, with CP185, in the test on CP191, in the test with CP192 and with CP194 was “inactive” each time. The Potency entry in the test on CP201, in the test with CP203, with CP211, in the test on CP215, with CP217 and in the test on CP237 was “inactive” throughout. For the same compound, the Potency entry in the test with CP238, with CP247, in the test with CP250, in the test with CP252, in the test on CP256 and in the test with CP260 was “inactive” each time. Moreover, the Potency entry in the test with CP262 and in the test on CP265 was “inactive” throughout.
Turning to `COP(=O)(OC)OC=C(Cl)Cl`, the Potency result with ATS95, in the test with C2A, in the test on CP185, with CP191, with CP192 and in the test with CP194 was “inactive” in each case. Further, the Potency entry in the test on CP201, in the test on CP203, in the test on CP211, with CP215, with CP217 and with CP237 was “inactive” throughout. Further, the Potency result in the test on CP238, in the test on CP247, in the test with CP250, in the test on CP252, with CP256 and in the test with CP260 was “inactive” throughout. The Potency entry in the test on CP262 and in the test on CP265 was “inactive” in each case.
`CC(C)NCC(O)c1ccc(N)c(C#N)c1` (stereo not given): the Potency entry in the test with ATS95, in the test with C2A, with CP185, with CP191, in the test with CP192 and with CP194 was “inactive” in each case. Besides, the Potency result in the test on CP201, in the test on CP203, in the test on CP211, in the test with CP215, with CP217 and in the test with CP237 was “inactive” each time. The Potency entry in the test with CP238, in the test on CP247, with CP250, with CP252, with CP256 and in the test with CP260 was “inactive” each time. In addition, the Potency entry with CP262 and in the test with CP265 was “inactive” each time.
